About 79,000 compounds went through this panel and 15% of them were active in at least one assay; those are over-represented in the sample as a whole. The source made the active and inactive calls. No stated cut-off is given here; in the data, active means growth inhibition above about 70%; inactive means the rest.
Columns and labels:
[1] = NCI Yeast Anticancer Drug Screen. Data for the rad50 strain (AID 155);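 further: 0% = growth of vehicle-only cultures of the same strain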; details: S. cerevisiae rad50 strain growth inhibition, active compounds read high
Method in brief: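 Growth of the mutant yeast was measured after compound exposure and referenced to vehicle-treated cultures.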

[2] = NCI Yeast Anticancer Drug Screen. Data for the mec2-1 strain (AID 157); details: S. cerevisiae mec2-1 strain, active compounds read high
Method in brief: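 Using mec2-1 yeast: add compound, measure growth, express inhibition versus vehicle-treated cultures.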

[3] = NCI Yeast Anticancer Drug Screen. Data for the sgs1 mgt1 strain (AID 161);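 further: 0% = growth of cultures given vehicle only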; details: S. cerevisiae sgs1 mgt1 strain, active compounds read high
Method in brief: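 Yeast cells carrying a defined DNA-repair defect were exposed to test compounds. Growth inhibition was measured relative to vehicle-treated controls.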

[4] = NCI Yeast Anticancer Drug Screen. Data for the cln2 rad14 strain (AID 165);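 further: 0% = growth equal to vehicle treated cultures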; details: S. cerevisiae cln2 rad14 strain, active compounds read high
Method in brief: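 Yeast strain cln2 rad14, bearing defects in cell cycle control and DNA repair, serves as the test system; values reflect growth inhibition compared with vehicle.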

[5] = NCI Yeast Anticancer Drug Screen. Data for the bub3 strain (AID 167); details: S. cerevisiae bub3 mutant strain, active compounds read high
Method in brief: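 Whole-cell yeast assay. The mutant strain was incubated with compounds, and growth inhibition was determined by comparison with vehicle-treated cells.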

[6] = NCI Yeast Anticancer Drug Screen. Data for the mlh1 rad18 strain (AID 175); details: S. cerevisiae mlh1 rad18 strain growth inhibition, active compounds read high
Method in brief: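 Steps: expose repair-defective yeast to compound; measure growth; express inhibition against vehicle-treated controls.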

[7] = at 5.0 µM (retest, dose inferred, filed as 0.5)
[8] = at 50.0 µM (retest, dose inferred, filed as 5.0)

Measured: growth inhibition

CCOc1ccc(/C=N\NC(=O)c2ccco2)cc1OCC
active: [2]; at 50.0 µM 94% | [5]; at 50.0 µM 92.6%
inactive: [1]; [7] -6% | [1]; [8] 4% | [1]; at 50.0 µM 59.8% | [2]; [7] -3% | [2]; [8] -2% | [3]; [7] -3% | [3]; [8] 11% | [3]; at 50.0 µM 47.7% | [4]; [7] -23% | [4]; [8] -22% | [4]; at 50.0 µM 67% | [5]; [7] -11% | [5]; [8] -22% | [6]; [7] -2% | [6]; [8] -12% | [6]; at 50.0 µM 44.6%

N#CC(C(=O)C(=O)Nc1ccc(Cl)c(Cl)c1)c1c(Cl)cccc1Cl (stereo not given)
inactive: [1]; [7] -1% | [1]; [8] 4% | [1]; at 50.0 µM 25.9% | [2]; [7] -2% | [2]; [8] -10% | [2]; at 50.0 µM 3.15% | [3]; [7] -1% | [3]; [8] -1% | [3]; at 50.0 µM 2.95% | [4]; [7] 4% | [4]; [8] -4% | [4]; at 50.0 µM 43% | [5]; [7] -1% | [5]; [8] -1% | [5]; at 50.0 µM -3.2% | [6]; [7] -2% | [6]; [8] -5% | [6]; at 50.0 µM 31.4%

CCS/C(SC)=C(/c1ccccc1)[P+](c1ccccc1)(c1ccccc1)c1ccccc1
active: [1]; [7] 98% | [1]; [8] 99% | [1]; at 50.0 µM 90.6% | [2]; [7] 99% | [2]; [8] 100% | [2]; at 50.0 µM 94.3% | [3]; [7] 99% | [3]; [8] 99% | [3]; at 50.0 µM 91.6% | [4]; [7] 98% | [4]; [8] 99% | [4]; at 50.0 µM 91.5% | [5]; [7] 99% | [5]; [8] 100% | [5]; at 50.0 µM 91% | [6]; [7] 98% | [6]; [8] 99% | [6]; at 50.0 µM 91.8%

O=c1c2c(F)c(F)c(F)c(F)c2sc2nccn12
inactive: [1]; [7] 15% | [2]; [7] 40% | [3]; [7] 2% | [4]; [7] 5% | [5]; [7] 27% | [6]; [7] 46%
active: [1]; [8] 100% | [1]; at 50.0 µM 89% | [2]; [8] 100% | [2]; at 50.0 µM 91.2% | [3]; [8] 99% | [3]; at 50.0 µM 84.8% | [4]; [8] 99% | [4]; at 50.0 µM 90.2% | [5]; [8] 100% | [5]; at 50.0 µM 89.5% | [6]; [8] 99% | [6]; at 50.0 µM 86.8%

CCOC1=Cc2c(oc3c(C(C)(C)C)cc(OCC)cc23)OC(C(C)(C)C)=C1
active: [1]; [8] 95% | [1]; at 50.0 µM 71.2% | [2]; [8] 98% | [2]; at 50.0 µM 85.3% | [3]; [8] 97% | [3]; at 50.0 µM 73.4% | [4]; [8] 96% | [4]; at 50.0 µM 75.7% | [5]; [8] 98% | [5]; at 50.0 µM 78.7% | [6]; [8] 94%
inactive: [1]; [7] 22% | [2]; [7] 22% | [3]; [7] 28% | [4]; [7] 13% | [5]; [7] 32% | [6]; [7] 44% | [6]; at 50.0 µM 19.6%

CCCCCC/C=C1\CCC(CN2CCOCC2)C1=O (stereo not given)
active: [1]; [8] 96% | [1]; at 50.0 µM 81.7% | [2]; [8] 97% | [3]; [8] 96% | [3]; at 50.0 µM 79.7% | [4]; [8] 79% | [5]; [8] 98% | [5]; at 50.0 µM 82.5% | [6]; [8] 97% | [6]; at 50.0 µM 74.8%
inactive: [1]; [7] 53% | [2]; [7] 23% | [2]; at 50.0 µM 52% | [3]; [7] 16% | [4]; [7] 25% | [4]; at 50.0 µM 63% | [5]; [7] 48% | [6]; [7] 59%

O=C(CCl)Nc1cc(Cl)ccc1Cl
inactive: [1]; [7] 2% | [1]; [8] 23% | [1]; at 50.0 µM 37.5% | [2]; [7] -20% | [2]; [8] 26% | [2]; at 50.0 µM 30.8% | [3]; [7] 6% | [3]; [8] 30% | [3]; at 50.0 µM 43.4% | [4]; [7] 5% | [4]; [8] 20% | [4]; at 50.0 µM 18.1% | [5]; [7] 10% | [6]; [7] 2% | [6]; [8] 18% | [6]; at 50.0 µM 4.8%
active: [5]; [8] 83% | [5]; at 50.0 µM 84.6%

CN/N=C(\C)C(CN1CCCCC1)C(C1=C(O)c2ccccc2OC1)c1ccccc1 (stereo not given)
inactive: [1]; [7] 25% | [1]; [8] 25% | [1]; at 50.0 µM 69.8% | [2]; [7] 25% | [2]; [8] 25% | [2]; at 50.0 µM 57.6% | [3]; [7] 9% | [3]; [8] 9% | [4]; [7] -1% | [4]; [8] -1% | [4]; at 50.0 µM 66.7% | [5]; [7] 10% | [5]; [8] 10% | [5]; at 50.0 µM 67.7% | [6]; [7] 25% | [6]; [8] 25%
active: [3]; at 50.0 µM 78.7% | [6]; at 50.0 µM 72%

CCCCCCCCCCCCCCC/C([O-])=N/[N+](C)(C)CC(C)O (stereo not given)
active: [1]; [7] 98% | [1]; [8] 98% | [1]; at 50.0 µM 90.9% | [2]; [7] 99% | [2]; [8] 98% | [2]; at 50.0 µM 91.2% | [3]; [7] 99% | [3]; [8] 99% | [3]; at 50.0 µM 92% | [4]; [7] 99% | [4]; [8] 98% | [4]; at 50.0 µM 88.2% | [5]; [7] 99% | [5]; [8] 98% | [5]; at 50.0 µM 91.5% | [6]; [7] 98% | [6]; [8] 97% | [6]; at 50.0 µM 89.9%

C(=N\NC1=NCCN1)/c1ccc(-c2cn3cc(/C=N/NC4=NCCN4)ccc3n2)cc1
active: [1]; [7] 99% | [1]; [8] 99% | [1]; at 50.0 µM 99.1% | [2]; [7] 100% | [2]; [8] 99% | [2]; at 50.0 µM 97.8% | [3]; [7] 99% | [3]; [8] 100% | [3]; at 50.0 µM 99.3% | [4]; [7] 92% | [4]; [8] 98% | [4]; at 50.0 µM 98.1% | [5]; [7] 98% | [5]; [8] 99% | [5]; at 50.0 µM 99.3% | [6]; [7] 99% | [6]; [8] 99% | [6]; at 50.0 µM 99.4%

Source: PubChem BioAssay (NCI)
